Measured values published in PubChem BioAssay AID720513 (Broad Institute, 2013).
Hit rate of the full screen: of about 2,100 compounds, about 480 (23%) were called active. About 5% were inconclusive and are not listed.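 Rule for the calls: active = fitted curve reaches 40% activation at or below the top valid concentration, in every replicate test; inconclusive = replicate tests disagree on the call; inactive = the rest, including activity in the opposite direction.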 Only a sample is shown. Results with a measured potency or affinity are listed apart.

Experiment: activators raising PGC1a acetylation in cells, dose response, cell-based, cherry-picked samples, set 6 (AID 720513);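 note: cells made to overexpress flag tagged PGC1a plus GCN5 acetyltransferase by viral infection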
Details: U2OS PGC1a acetylation AlphaLISA, overnight, 0 = neutral, -100 = inhibitor control; series mostly up to 19.5 µM; activation (acetylation increase): at the top concentration

Activation (acetylation increase), inactive:
CCCCOc1ccc(CNC(=O)NS(=O)(=O)c2ccc(OCC(C)C)cc2)cc1 3.8%, CC(C)C#Cc1ccc2c(c1)O[C@@H](CN(C)Cc1ccccc1)[C@@H](C)CN([C@@H](C)CO)S2(=O)=O -67.6%, COc1ccc(-c2cc(C(=O)O)[nH]n2)cc1OC -8.64% [at 10 µM], COc1ccc(-c2nc3ccccc3c(=O)o2)cc1OC -30.4%, O=C(Nc1ccc(N2CCN(Cc3ccccc3F)CC2)cc1)c1ccc([N+](=O)[O-])o1 -102%, Cc1ccc(C(=O)N2CCN(c3ncccn3)CC2)cc1 25.8%, N#Cc1cc(Oc2cccc3cccnc23)c(-n2nnc3ccccc32)cc1C#N -29.1%, O=C1CN(S(=O)(=O)Cc2ccccc2)C[C@@H]2[C@@H](c3ccc(C#Cc4cccc(F)c4)cc3)[C@@H](CO)N12 -26.7%, COC(=O)c1ccc(OC)c(OC2CCCC2)c1 6.85%, N#Cc1ccc(-c2ccc([C@@H]3[C@H]4CNC[C@@H]3N4Cc3ccc4c(c3)OCO4)cc2)cc1 -65%, O=C(Cc1cccnc1)N1CC(=O)N2[C@H](CO)[C@@H](c3ccc(C#CC4CCCCC4)cc3)[C@H]2C1 -1.38%, CCN(CC)C1CC(=O)N(c2ccc(Br)cc2)C1=O (centres undefined) 21%, COc1cccc(NC(=O)N2CCN(c3cccc(C)c3)C(C)C2)c1 (centres undefined) 32.5%, COC(=O)c1cc(C(=O)N2CCN(c3cccc(Cl)c3)CC2)cc([N+](=O)[O-])c1 -24.1%, O=C(c1cc([N+](=O)[O-])ccc1N1CCCC1)N1CCCC1 22.3%, COC(=O)[C@]1(Cc2ccccc2)N=C(c2ccc(OCCCO)cc2)O[C@@H]1c1ccccc1 24.2%, O=C(c1cccc(Cl)c1)N1CCN(c2ccc(N3CCOCC3)nn2)CC1 -16.9%, CCN1C(C#N)=C(C#N)N=C(C)CC1(C)C -8.91%, CC1(C(=O)Nc2cccc(C#N)c2)CCN1C(=O)CCc1ccccc1 (centres undefined) 27.8%, O=C1C=CCCN1S(=O)(=O)/C=C/c1ccccc1 -81.8%, COc1cc(CN2C[C@@H]3N[C@H](C2)C3c2ccc(/C=C/c3ccccc3)cc2)cc(OC)c1 (some centres undefined) -94.1% [at 21 µM], CO[C@H]1CN(C)C(=O)c2ccc(NC(=O)Nc3ccccc3F)cc2OC[C@@H](C)NC[C@@H]1C -2.58%, CC(=O)N(C1=C(N2CCOCC2)C(=O)c2ccccc2C1=O)c1ccc(C(=O)O)cc1 -16%, N#Cc1ccsc1NC(=O)CSc1nnc(NC2CC2)s1 1.26%, Cc1cc(C)c(C#N)c(SCC(=O)Nc2nnc(-c3ccccc3)s2)n1 12.3%, Cc1ccc2nc(C)cc(OCC(=O)O)c2c1 -0.665%, C[C@@H]1CN([C@H](C)CO)C(=O)c2cc(C#CC3CC3)cnc2O[C@H]1CN(C)C(=O)Nc1ccc(F)cc1 3.17%, Cc1[nH]c2ccc(C(C)C)cc2c1CC(=O)O 15.9%, CC(C)(C)c1ccc(OCCSc2nc3ccccc3n2CC(=O)O)cc1 6.13%, COc1ccc2c(c1)c1nc3ccccc3nc1n2CC(=O)OC(C)C 9.95%, CC(C)(C)c1ccc(C(=O)NCCN2CCOCC2)cc1 12.6%, O=C(Nc1ccc(CN2CCOCC2)cc1)c1ccc(F)cc1 8.79%, N=c1n(Cc2ccccc2)c2ccccc2n1CC(O)COc1ccc(Cl)cc1Cl (centres undefined) -106%, Cc1nnc(SCC(=O)N2CCC(c3noc4ccc(F)cc34)CC2)s1 -9.01%, CS(=O)c1nc(-c2ccc(Br)cc2)cc(-c2ccccc2)c1C#N (centres undefined) -102%, CN(C)CCCNc1cc(-c2ccccc2)nc2cc(-c3cccc(F)c3)nn12 9.3% [at 10 µM], C=CCn1c(C)cc(C(=O)Cn2ncc(Cl)c(Cl)c2=O)c1C -99%, Cc1cc(C)c(S(=O)(=O)NCC2CCC(C(=O)NCc3ccc4c(c3)OCO4)CC2)c(C)c1 (centres undefined) 35.8%, Cc1noc(C)c1S(=O)(=O)Nc1ccc2c(c1)C(=O)N([C@H](C)CO)C[C@@H](C)[C@H](CN(C)Cc1ccc(C(F)(F)F)cc1)O2 6.91% [at 21 µM], O=c1oc(-c2ccccc2)nc2sc3c(c12)CCC3 13.4%, CCOC(=O)c1c(C)n(C)c2cc(Br)c(O)c(O)c12 -26.6%, CCOC(=O)c1c2c(n(C)c1C)C(=O)C(=O)c1ccc(Br)cc1-2 -64%, O=C(Nc1ccc2c(c1)OCO2)N[C@H]1CC[C@H](CCNC(=O)C2CCC2)O[C@@H]1CO 20%, CCOC(=O)c1c(NC(=O)/C=C/C(=O)O)sc(C)c1-c1ccc(C(C)(C)C)cc1 -36.6%, CCOC(=O)c1c(NC(=O)c2c(Br)cnn2CC)sc(C)c1C 24.3%, CN1CCc2c(sc3c2c(NCc2ccco2)nc2nnnn23)C1 25.8%, O=C(Cc1cccc(NC(=O)C2CCCN(C(=O)c3ccccc3)C2)c1)Nc1cccc(C(=O)N2CCOCC2)c1 (centres undefined) 9.98%, CCn1cnc2cc(NCc3ccc(N(C)C)cc3)ccc21 24.6%, O=C(Cc1cccc(NC(=O)C2CCN(C(=O)c3ccccc3)CC2)c1)Nc1cccc(C(=O)N2CCCCC2)c1 2.11%, COc1ccc(C(=O)Nc2cc(Cl)ccc2-n2cncn2)c(OC)c1OC 26.7%, Cc1noc(/C=C/N(C)C)c1S(=O)(=O)N(C)CC(=O)NC1CCCCC1 -4.8%, CCC(=O)N1C[C@H](C)[C@H](OC)CN(C)C(=O)c2cc(NC(=O)c3cnccn3)ccc2OC[C@@H]1C 11.4%, O=C(c1ccccc1-c1ccccc1)N1CCN(c2ccccn2)CC1 4.85%, Cc1nc2ncnn2c(C)c1CCC(=O)N1CCN(c2ccccn2)CC1 17%, COc1cccc(CNC(=O)C(=O)NCCC2CCCCN2S(=O)(=O)c2ccc(C)cc2)c1 (centres undefined) 40%, COc1ccc(CCNC(=O)C2CCN(C(=O)c3ccc(F)cc3)CC2)cc1OC -1.74%, Cc1ccc(S(=O)(=O)N2CCCC2CNC(=O)c2ccc(F)c(F)c2)cc1 (centres undefined) 16.1%, COc1ccc2nc(N3CCCC(C(=O)NCCCN4CCN(C)CC4)C3)sc2c1 (centres undefined) 38.8%, Nc1cc2ccncc2c2ccccc12 -9.67%, Cc1cc(Sc2nnc(N)s2)c2ccccc2n1 -27.3%, O=c1c2cccnc2n(-c2ccccc2)n1Cc1ccc(Cl)cc1 1.82%, O=C(Nc1ccc(-c2cn3c(n2)SCC3)cc1)c1ccc2ccccc2n1 11.9%, CCN(CC(=O)Nc1ccccc1OC)C(=O)C1CCC1 28.4%, COc1ccc(C(=O)Nc2cccc(NC(=O)c3ccc(OC)c(OC)c3)n2)cc1OC -64.7%
